In PubChem BioAssay one finds composite z-score and z-score data, which are given here for four compounds.

Activity calls are given as the source filed them. Unless noted, how the calls were made is not given here.

Test [1] is described as follows: compounds binding Alexa647 anti-His antibody – biochemical, small-molecule microarray, 635 nm fluorescence, artefact control for SMM control protein annotation, primary screen (AID 1128).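 Further: score merges feature fluorescence with signal-to-noise for each printed compound spot.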 As to conditions: higher = more signal.
For test [2], the system named is Human papillomavirus type 1a E7 protein (residues 1-88). Briefly: HPV1a E7 small-molecule binders, primary screen, biochemical, small-molecule microarray, residues 1-88, 635 nm (AID 1129). As to conditions: small-molecule microarray binding, fluorescence 635 nm; higher = more signal.
The target in test [3] is Focal adhesion kinase 1 (Homo sapiens) (UniProt Q05397). Kind of test: PTK2 protein binding on printed compound slides – biochemical, small-molecule microarray, 635/667 nm fluorescence, BSA, DTT, primary screen (AID 1130).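 Further: composite of spot emission at 667 nm and signal to noise over triplicate slides.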 As to conditions: 635 nm fluorescence, higher = more signal.
The subject of test [4] is Fibrinogen (Alexa647-labelled). Briefly: Alexa647-fibrinogen binding to printed small molecules – biochemical, small-molecule microarray, 635/667 nm fluorescence, artefact control for SMM control-protein annotation, profiling panel (AID 1131).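 Further: z-score merges 667 nm fluorescence with per-spot signal-to-noise over triplicate slides.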 As to conditions: fibrinogen-A647 binding fluorescence, higher = more signal.
Test [5] has as its target Follistatin (Homo sapiens) (UniProt P19883). Briefly: FST protein binding to printed compounds – biochemical, small-molecule microarray, 635/667 nm fluorescence, primary screen (AID 1132). As to conditions: 635 nm fluorescence, higher = more signal.
For test [6], the target named is Fibroblast growth factor 2 (Homo sapiens) (UniProt P09038). Kind of test: basic fibroblast growth factor binding to printed compounds – biochemical, small-molecule microarray, 635/667 nm fluorescence, primary screen (AID 1133). The conditions noted are these: FGF2, fluorescence 635/667, higher = more signal.
The nature of test [7]: JC-1 mitochondrial potential readout, lung cancer cells – cell-based, A549, JC-1 fluorescence, basal, 24 h, 100 nL, profiling panel (AID 1138).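 Further: A549 lung adenocarcinoma cells under basal conditions with no added stimulus; test concentration not given here.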 The conditions noted are these: higher = more signal.
For another test, the system named is Lefty1. Kind of test: Lefty1 protein binding to printed compounds – biochemical, small-molecule microarray, 635/667 nm fluorescence, primary screen (AID 1139). The conditions noted are these: fluorescence 635/667, higher = more signal.
The subject of test [8] is wheat germ agglutinin (Triticum aestivum), Alexa647-labelled. Briefly: Alexa647-WGA lectin binding to printed small molecules – biochemical, small-molecule microarray, 635/667 nm fluorescence, artefact control for SMM control-protein annotation, profiling panel (AID 1140).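 Further: score merges 667 nm feature emission with signal to noise over triplicate slides.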 The conditions noted are these: WGA-A647 binding, 635 nm fluorescence, higher = more signal.
For test [9], the target named is Luciferin 4-monooxygenase (Photinus pyralis) (UniProt P08659). Kind of test: inhibition of purified Photinus pyralis luciferase – biochemical, luminescence, purified enzyme, 2006 set, primary screen (AID 1141).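 Further: cell-free assay with purified firefly luciferase at 100 ng per well in PBS; test concentration not given here.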 As to conditions: purified firefly luciferase, SteadyGlo luminescence, 30 min; higher = more signal, called active from +8 up or from −8 down.
Test [10] has as its system Wnt5a (protein binding on small-molecule microarray). Kind of test: small molecules binding Wnt5a protein – biophysical, small-molecule microarray, 635/667 nm fluorescence, primary screen (AID 1142).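 Further: fluorescence read at 667 nm with signal to noise per printed feature.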 As to conditions: 635 nm fluorescence, higher = more signal.
Test [11] is described as follows: ATP-based viability of Huh7 replicon cells – cell-based, CellTiter-Glo luminescence, basal, 48 h, cytotoxicity control for HCV replication inhibitor project, primary screen (AID 1143).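 Further: Huh7 hepatoma cells carrying a hepatitis C replication reporter with no stimulus; test concentration not given here.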 The conditions noted are these: higher = more signal, called active from +8 up or from −8 down.
Test [12] in a line: Pseudomonas biofilm growth suppression – PAO1 strain, BacTiter-Glo luminescence, LB-PBS, primary screen (AID 1144). As to conditions: P. aeruginosa PAO1 biofilm, 12 h, higher = more signal.
The nature of test [13]: basal CRE-LacZ reporter activity in PC12 – cell-based, unstimulated, primary screen (AID 1145). The conditions noted are these: no forskolin, luminescence, 4.5 h, higher = more signal, called active from +8 up or from −8 down.
A short description of test [14]: forskolin-driven CRE-LacZ activity in PC12 – cell-based, CRE-LacZ reporter, forskolin-stimulated, primary screen (AID 1146).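 Further: PC12 cells with 6xCRE LacZ reporter stimulated by forskolin 10 µM; beta-galactosidase reporter signal reflecting CREB driven transcription.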 As to conditions: luminescence, 4.5 h, higher = more signal, called active from +8 up or from −8 down.
Test [15] has as its target Streptavidin (Streptomyces avidinii) (UniProt P22629). Kind of test: compounds binding control protein streptavidin – biophysical, small-molecule microarray, 635/667 nm fluorescence, artefact control for SMM compound annotation, primary screen (AID 1147).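 Further: signal reflects streptavidin binding to arrayed compounds as a control protein.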 The conditions noted are these: higher = more signal.
Test [16] can be described thus: probe aInhba binding on compound microarray – biochemical, small-molecule microarray, 635/667 nm fluorescence, primary screen (AID 1148).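 Further: score merges 667nm spot fluorescence with signal-to-noise for antibody binding to printed compounds.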 The conditions noted are these: higher = more signal.
Test [17] deals with Torsin-1A (Homo sapiens) (UniProt O14656). Briefly: TOR1A wild-type binding on microarray – cell lysate, small-molecule microarray, lysate, 635/667 nm, primary screen (AID 1149). The conditions noted are these: COS7 hTOR1A-WT lysate, 635 nm fluorescence, higher = more signal.
For test [18] the target is unchanged. Briefly: torsin A mutant lysate binding on microarrays – cell lysate, small-molecule microarray, COS7 lysate, 635/667 nm fluorescence, primary screen (AID 1150).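 Further: score pools 667 nm emission and signal to noise measuring lysate protein binding.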 As to conditions: COS7 hTOR1A mutant lysate, 635 nm fluorescence, higher = more signal.
For test [19], the system named is Sonic hedgehog protein (Shh). Kind of test: Sonic hedgehog microarray binding compounds – biochemical, small-molecule microarray, 635/667 nm fluorescence, primary screen (AID 1151).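 Further: Shh protein binding to compounds spotted on small-molecule microarray slides; score combines spot fluorescence intensity with signal-to-noise across triplicate slides.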 The conditions noted are these: 635 nm fluorescence, higher = more signal.

Chain of Focal adhesion kinase 1 (Homo sapiens) (Q05397 whole entry, looked up): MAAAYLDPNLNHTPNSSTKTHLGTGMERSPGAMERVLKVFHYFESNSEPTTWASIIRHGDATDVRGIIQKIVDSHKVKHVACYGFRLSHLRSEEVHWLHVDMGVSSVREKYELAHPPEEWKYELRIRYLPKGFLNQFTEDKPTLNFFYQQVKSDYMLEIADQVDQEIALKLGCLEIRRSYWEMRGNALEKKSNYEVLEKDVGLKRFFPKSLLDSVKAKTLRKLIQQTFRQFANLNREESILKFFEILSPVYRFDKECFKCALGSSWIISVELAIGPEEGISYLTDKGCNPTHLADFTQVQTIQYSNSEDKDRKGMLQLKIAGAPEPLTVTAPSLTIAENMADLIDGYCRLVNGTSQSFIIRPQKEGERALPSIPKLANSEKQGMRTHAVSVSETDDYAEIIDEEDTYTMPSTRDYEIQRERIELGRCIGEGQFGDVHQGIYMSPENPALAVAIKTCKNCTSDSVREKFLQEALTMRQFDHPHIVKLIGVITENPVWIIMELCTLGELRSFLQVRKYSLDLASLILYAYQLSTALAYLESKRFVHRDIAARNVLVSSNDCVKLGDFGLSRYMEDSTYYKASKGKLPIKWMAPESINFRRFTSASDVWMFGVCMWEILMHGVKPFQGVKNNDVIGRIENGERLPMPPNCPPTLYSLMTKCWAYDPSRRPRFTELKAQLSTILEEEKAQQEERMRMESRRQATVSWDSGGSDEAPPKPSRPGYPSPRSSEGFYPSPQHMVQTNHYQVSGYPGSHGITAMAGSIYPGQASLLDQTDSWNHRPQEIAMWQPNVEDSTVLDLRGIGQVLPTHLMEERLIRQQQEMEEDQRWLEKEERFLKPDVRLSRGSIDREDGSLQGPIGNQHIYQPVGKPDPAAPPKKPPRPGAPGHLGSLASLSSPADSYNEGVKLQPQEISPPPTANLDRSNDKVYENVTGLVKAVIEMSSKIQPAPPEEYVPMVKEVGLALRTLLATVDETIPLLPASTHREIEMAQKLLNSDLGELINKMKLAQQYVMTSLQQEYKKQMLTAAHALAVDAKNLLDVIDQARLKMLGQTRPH
Chain of Streptavidin (Streptomyces avidinii) (P22629 whole entry, looked up): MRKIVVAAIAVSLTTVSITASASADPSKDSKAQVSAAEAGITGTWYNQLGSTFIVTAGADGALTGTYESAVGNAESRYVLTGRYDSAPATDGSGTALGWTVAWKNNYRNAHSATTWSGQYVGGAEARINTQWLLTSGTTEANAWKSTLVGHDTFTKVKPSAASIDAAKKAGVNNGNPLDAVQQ
Chain of Luciferin 4-monooxygenase (Photinus pyralis) (P08659 whole entry, looked up): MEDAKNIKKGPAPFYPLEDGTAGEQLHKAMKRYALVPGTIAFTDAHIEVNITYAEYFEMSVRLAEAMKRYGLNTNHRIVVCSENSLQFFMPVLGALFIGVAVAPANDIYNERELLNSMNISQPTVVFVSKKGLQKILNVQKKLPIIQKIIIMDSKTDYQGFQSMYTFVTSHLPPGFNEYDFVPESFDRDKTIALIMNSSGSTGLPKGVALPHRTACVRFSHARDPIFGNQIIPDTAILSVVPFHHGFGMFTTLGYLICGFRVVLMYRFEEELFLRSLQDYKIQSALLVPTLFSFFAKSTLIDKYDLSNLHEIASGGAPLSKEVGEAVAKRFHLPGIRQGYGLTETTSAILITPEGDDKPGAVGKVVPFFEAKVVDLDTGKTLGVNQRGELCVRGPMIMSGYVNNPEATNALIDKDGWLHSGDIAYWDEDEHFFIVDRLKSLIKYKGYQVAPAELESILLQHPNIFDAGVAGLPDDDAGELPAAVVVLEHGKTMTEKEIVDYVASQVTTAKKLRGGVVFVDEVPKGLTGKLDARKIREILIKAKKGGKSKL
Chain of Torsin-1A (Homo sapiens) (O14656 whole entry, looked up): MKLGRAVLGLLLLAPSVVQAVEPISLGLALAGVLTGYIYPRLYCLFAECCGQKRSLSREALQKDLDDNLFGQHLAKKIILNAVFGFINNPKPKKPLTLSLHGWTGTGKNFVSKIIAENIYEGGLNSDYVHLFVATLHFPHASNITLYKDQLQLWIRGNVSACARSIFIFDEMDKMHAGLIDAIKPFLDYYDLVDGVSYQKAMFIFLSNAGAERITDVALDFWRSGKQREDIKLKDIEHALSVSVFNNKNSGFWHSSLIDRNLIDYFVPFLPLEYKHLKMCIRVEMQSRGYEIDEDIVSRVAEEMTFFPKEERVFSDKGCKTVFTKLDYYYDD
Chain of Fibroblast growth factor 2 (Homo sapiens) (P09038 whole entry, looked up): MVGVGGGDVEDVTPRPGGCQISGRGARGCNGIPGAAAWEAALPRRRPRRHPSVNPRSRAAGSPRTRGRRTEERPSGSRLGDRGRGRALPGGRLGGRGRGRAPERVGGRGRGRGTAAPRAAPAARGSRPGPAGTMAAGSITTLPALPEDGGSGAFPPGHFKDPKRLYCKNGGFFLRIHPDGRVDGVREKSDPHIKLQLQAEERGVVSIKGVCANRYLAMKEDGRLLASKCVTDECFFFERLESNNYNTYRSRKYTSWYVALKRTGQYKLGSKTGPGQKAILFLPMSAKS
Chain of Follistatin (Homo sapiens) (P19883 whole entry, looked up): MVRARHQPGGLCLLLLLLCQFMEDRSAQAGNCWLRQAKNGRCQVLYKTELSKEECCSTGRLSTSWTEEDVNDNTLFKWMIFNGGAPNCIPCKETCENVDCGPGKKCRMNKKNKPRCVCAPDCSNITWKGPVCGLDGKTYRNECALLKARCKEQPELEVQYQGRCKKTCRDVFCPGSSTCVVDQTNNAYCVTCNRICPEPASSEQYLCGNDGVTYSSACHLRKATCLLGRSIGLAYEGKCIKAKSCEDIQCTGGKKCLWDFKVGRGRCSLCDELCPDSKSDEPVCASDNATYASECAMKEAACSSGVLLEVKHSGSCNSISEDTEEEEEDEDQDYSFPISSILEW

On to `CCCNC(=O)[C@@]1(c2ccc([N+](=O)[O-])cc2)CC(=O)N(C2CCCCC2)[C@@H]1c1ccc(CO)cc1I`, for which the composite z-score is 2.18 in [1]; 0.949 in [2]; 0.178 in [3]; 0.34 in test [4]; 1.21 in test [5]; 1.52 in test [6]. Besides, the composite z-score was found to be 1.01 in the test with Lefty1; 1.1 in test [8]; 1.01 in [10]; 0.277 in test [15]; 0.306 in test [16]; 0.224 with Torsin-1A (Homo sapiens) [17]. The composite z-score with Torsin-1A (Homo sapiens) [18] is 0.451; in test [19], 1.85. Moreover, the z-score in test [7] was 1.4; in [9], -0.424 (inactive); in test [11], -4.24 (inactive); in test [12], -0.326 (inactive); in test [13] it was -0.682 (inactive); in test [14], 1.18 (inactive).

`COCC(=C=CC[C@H](O)c1cccc(OCCO)c1)C[C@H](O)c1ccccn1`: the composite z-score in test [1] was 0.344; in test [2], 0.273; in [3] it was -0.296; in test [4] it was 0.521; in [5], 1.37; in [6], 0.89. Also, the composite z-score was 1.37 in the test on Lefty1; 0.613 in test [8]; 0.467 in test [10]; -0.368 in test [15]; 0.0497 in test [16]; -0.733 with Torsin-1A (Homo sapiens) [17]. The composite z-score with Torsin-1A (Homo sapiens) [18] was -0.526; in test [19], 1.59. Also, the z-score in test [7] was 1.07; in [9], -0.266 (inactive); in test [11] it was -0.0843 (inactive); in [12], -0.368 (inactive); in [13], 1.34 (inactive); in test [14], -0.527 (inactive).

`CCOC(=O)[C@H]1C/C=C/C[C@H](C(=O)OCC)C(=O)O[C@H]2[C@@H](OC)O[C@H](CO)[C@@H](OC(=O)Nc3ccc(OC)cc3)[C@@H]2OC1=O`: the composite z-score was 1.96 in test [1]; 1.16 in test [2]; 0.768 in test [3]; 0.369 in test [4]; 1.16 in test [5]; 0.741 in test [6]. The composite z-score in the test on Lefty1 came to 0.636; in test [8] it was 0.648; in test [10], 0.314; in test [15] it was 0.355; in test [16] it was 0.134; with Torsin-1A (Homo sapiens) [17] it was 0.494. The composite z-score in the test with Torsin-1A (Homo sapiens) [18] amounted to 1.64; in [19] it was 0.733. Besides, the z-score is 2.61 in [7]; -2.06 (inactive) in test [9]; -3.41 (inactive) in [11]; 0.29 (inactive) in test [12]; 0.484 (inactive) in test [13]; 0.106 (inactive) in test [14].

On to `O=C1O[C@@H](c2ccccc2)[C@@H](c2ccccc2)N2[C@@H](c3ccccc3OCCO)[C@]3(C(=O)Nc4ccc(C#CC5=CCCCC5)cc43)[C@@H](C(=O)NC[C@H](O)c3ccccc3)[C@H]12`, for which the composite z-score stood at 1.08 in test [1]; 1.13 in test [2]; 0.0363 in test [3]; 0.883 in [4]; 0.961 in test [5]; 1.51 in [6]. For the same compound, the composite z-score in the test with Lefty1 is 1.02; in test [8] it was -0.186; in test [10], 0.361; in [15] it was 0.625; in [16], 0.162; with Torsin-1A (Homo sapiens) [17], 0.385. In addition, the composite z-score with Torsin-1A (Homo sapiens) [18] was -0.0373; in test [19] it was 1.99. The z-score in test [7] is -1.69; in test [9], -1.32 (inactive); in test [11], -6.39 (inactive); in [12], -0.534 (inactive); in [13], -1.56 (inactive); in [14] it was -1.15 (inactive).
